Results taken from the supplement of paper PMC11732987, “Enantioselective OTUD7B fragment discovery through chemoproteomics screening and high-throughput optimisation” (Communications Chemistry, 2025).

Tests used:
Assay in all cases: log2 ratio of Biotin-Ahx-Ub-VS probe labelling (fragment/DMSO); higher = less target engagement (more negative = stronger competition), active = hit call of the paper (q ≤ 0.05, log2 ratio ≤ -1)
Settings in all cases: compound concentration: 200 uM; treatment time: 3 h
[1] = molecular target: T1, ALG13 (UniProt Q9NP73)
T1 sequence (whole entry): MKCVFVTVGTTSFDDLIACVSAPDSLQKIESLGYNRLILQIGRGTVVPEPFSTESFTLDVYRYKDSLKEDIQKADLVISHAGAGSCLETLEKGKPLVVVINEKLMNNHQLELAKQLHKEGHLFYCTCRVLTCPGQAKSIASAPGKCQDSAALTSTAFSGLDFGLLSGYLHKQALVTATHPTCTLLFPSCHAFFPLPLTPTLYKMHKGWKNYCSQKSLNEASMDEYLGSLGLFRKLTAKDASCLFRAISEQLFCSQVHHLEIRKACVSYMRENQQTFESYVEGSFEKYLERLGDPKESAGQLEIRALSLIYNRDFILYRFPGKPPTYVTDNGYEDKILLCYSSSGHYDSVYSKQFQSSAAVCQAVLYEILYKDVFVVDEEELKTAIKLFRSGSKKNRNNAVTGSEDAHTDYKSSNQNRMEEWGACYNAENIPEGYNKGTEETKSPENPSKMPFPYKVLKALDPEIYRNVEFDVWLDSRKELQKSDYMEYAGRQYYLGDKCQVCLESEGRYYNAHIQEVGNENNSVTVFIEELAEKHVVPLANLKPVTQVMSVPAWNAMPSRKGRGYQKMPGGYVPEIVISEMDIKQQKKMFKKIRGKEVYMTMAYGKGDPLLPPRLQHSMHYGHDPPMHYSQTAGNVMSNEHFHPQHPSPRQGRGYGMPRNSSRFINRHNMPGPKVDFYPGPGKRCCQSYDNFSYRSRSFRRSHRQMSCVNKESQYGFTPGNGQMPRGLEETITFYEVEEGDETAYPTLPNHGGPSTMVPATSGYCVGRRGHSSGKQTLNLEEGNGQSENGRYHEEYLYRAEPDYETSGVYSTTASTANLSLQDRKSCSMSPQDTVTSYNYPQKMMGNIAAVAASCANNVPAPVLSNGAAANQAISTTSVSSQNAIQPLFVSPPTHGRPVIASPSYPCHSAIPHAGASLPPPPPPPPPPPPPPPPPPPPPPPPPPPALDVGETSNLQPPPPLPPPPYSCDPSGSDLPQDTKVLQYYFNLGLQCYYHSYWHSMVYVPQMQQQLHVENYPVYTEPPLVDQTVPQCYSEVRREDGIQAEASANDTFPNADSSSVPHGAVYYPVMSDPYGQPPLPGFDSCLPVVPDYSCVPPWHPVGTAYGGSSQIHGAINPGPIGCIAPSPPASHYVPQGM
Outline: (§1)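 Each value is an average log2 ratio of fragment to vehicle, tested by unpaired t-test. The underlying Spectronaut label-free quantities were global-median-normalised, and only proteins with ≥2 unique peptides were included. Triplicate HEK293T lysate samples (495 µg) were exposed to fragment at 200 µM or vehicle for 3 h, then to Biotin-Ahx-Ub-VS at 0.5 µM final for 1 h, before NeutrAvidin enrichment of labelled DUBs, LysC and trypsin digestion, and diaPASEF LC-MS/MS.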

[2] = molecular target: ATXN3 (UniProt P54252)
Sequence of ATXN3 (P54252 whole entry): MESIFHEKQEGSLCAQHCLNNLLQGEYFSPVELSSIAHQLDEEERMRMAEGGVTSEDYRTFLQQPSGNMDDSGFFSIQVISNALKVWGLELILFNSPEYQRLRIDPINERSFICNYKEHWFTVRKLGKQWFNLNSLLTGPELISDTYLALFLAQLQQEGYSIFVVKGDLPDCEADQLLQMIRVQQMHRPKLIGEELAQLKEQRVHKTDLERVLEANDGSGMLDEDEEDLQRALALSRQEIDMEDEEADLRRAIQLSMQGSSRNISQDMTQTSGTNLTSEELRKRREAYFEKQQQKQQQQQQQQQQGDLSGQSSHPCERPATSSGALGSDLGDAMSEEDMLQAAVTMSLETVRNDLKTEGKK
Outline: as §1

[3] = molecular target: T2, BAP1 (UniProt Q92560)
T2 sequence (whole entry): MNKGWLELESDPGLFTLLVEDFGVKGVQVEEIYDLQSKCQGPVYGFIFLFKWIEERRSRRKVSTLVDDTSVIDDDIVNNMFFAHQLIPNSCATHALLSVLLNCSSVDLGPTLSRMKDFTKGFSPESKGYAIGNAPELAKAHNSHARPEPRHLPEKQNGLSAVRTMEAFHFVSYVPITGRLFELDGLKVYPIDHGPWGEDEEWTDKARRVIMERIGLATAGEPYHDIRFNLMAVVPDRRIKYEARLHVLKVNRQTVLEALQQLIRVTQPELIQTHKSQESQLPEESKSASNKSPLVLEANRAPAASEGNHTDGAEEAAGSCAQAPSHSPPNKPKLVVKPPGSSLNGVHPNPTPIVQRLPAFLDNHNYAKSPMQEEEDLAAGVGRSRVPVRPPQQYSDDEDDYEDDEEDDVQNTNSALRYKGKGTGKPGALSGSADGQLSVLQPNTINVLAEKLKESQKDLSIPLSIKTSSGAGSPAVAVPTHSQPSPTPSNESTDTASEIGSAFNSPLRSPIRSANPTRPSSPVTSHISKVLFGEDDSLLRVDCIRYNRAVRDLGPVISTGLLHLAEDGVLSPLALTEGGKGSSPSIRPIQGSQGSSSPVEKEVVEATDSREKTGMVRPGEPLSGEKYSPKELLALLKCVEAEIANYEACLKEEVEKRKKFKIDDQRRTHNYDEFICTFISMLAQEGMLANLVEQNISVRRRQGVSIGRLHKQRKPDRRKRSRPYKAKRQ
Outline: as §1

[4] = molecular target: EIF3F (UniProt O00303)
Sequence of EIF3F (O00303 whole entry): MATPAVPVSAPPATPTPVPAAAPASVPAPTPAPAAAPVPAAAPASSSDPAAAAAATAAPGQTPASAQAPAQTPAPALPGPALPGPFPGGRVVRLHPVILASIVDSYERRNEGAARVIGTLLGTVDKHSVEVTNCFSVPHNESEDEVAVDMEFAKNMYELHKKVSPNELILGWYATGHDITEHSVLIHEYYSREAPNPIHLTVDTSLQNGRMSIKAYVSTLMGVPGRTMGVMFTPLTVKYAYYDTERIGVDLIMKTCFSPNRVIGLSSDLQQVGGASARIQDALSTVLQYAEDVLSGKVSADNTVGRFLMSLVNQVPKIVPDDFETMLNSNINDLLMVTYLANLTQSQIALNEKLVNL
Outline: as §1

[5] = molecular target: EIF3H (UniProt O15372)
Sequence of EIF3H (O15372 whole entry): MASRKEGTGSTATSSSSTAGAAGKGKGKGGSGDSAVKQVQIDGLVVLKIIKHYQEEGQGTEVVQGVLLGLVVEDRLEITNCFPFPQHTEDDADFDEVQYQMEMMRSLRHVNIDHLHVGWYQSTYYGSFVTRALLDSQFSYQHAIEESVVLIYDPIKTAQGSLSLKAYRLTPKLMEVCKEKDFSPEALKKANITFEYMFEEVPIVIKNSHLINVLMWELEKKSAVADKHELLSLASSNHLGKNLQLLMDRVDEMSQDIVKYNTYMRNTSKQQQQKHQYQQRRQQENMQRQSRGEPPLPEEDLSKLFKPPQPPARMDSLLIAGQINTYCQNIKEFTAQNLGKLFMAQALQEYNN
Outline: as §1

[6] = molecular target: T3, FAM105A (UniProt Q9NUU6)
T3 sequence (whole entry): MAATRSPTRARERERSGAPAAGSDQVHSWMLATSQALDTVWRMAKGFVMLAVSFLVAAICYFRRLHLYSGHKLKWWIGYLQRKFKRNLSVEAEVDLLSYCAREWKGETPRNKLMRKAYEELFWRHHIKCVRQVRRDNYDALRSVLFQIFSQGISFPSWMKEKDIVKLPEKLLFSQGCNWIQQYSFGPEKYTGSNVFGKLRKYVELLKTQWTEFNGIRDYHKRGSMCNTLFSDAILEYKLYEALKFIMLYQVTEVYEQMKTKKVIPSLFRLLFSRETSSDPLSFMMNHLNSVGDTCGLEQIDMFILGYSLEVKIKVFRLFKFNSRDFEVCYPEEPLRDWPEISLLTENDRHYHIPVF
Outline: as §1

[7] = molecular target: OTUB1 (UniProt Q96FW1)
Sequence of OTUB1 (Q96FW1 whole entry): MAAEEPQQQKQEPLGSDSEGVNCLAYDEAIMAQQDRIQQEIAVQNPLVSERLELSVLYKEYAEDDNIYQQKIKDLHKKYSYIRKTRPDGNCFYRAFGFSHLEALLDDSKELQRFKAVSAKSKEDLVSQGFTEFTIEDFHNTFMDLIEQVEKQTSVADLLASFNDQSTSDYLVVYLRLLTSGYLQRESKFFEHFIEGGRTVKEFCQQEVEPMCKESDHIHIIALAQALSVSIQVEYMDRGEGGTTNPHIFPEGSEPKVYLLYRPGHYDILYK
Outline: as §1

[8] = molecular target: T4, OTUD4 (UniProt Q01804)
T4 sequence (whole entry): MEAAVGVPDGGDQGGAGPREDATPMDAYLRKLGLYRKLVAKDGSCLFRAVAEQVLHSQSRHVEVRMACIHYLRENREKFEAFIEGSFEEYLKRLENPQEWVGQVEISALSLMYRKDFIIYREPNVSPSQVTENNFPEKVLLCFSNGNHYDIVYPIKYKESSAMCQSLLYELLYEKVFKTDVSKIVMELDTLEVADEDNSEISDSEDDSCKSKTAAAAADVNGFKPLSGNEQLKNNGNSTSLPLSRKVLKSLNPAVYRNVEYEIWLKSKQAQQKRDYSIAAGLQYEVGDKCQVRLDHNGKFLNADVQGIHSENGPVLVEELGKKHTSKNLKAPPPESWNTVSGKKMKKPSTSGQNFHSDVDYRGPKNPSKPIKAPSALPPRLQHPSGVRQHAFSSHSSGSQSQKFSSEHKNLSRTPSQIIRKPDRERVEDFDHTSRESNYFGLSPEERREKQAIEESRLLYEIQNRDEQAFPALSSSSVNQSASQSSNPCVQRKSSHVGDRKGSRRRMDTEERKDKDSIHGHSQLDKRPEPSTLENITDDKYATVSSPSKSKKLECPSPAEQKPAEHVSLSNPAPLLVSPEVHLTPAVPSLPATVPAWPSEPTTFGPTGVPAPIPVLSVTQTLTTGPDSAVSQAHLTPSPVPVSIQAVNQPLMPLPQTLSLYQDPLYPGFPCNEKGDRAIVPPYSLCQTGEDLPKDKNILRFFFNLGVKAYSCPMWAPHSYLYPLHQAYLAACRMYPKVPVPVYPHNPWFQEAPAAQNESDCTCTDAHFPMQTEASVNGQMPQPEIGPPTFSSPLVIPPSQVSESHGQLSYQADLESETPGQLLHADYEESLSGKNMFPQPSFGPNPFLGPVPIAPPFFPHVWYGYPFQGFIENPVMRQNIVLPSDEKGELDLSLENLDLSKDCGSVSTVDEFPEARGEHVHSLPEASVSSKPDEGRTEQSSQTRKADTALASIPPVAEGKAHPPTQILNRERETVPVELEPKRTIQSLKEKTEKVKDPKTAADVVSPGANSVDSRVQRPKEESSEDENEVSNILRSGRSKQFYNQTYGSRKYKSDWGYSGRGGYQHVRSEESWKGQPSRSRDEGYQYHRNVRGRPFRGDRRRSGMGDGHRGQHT
Outline: as §1

[9] = molecular target: T5, OTUD5 (UniProt Q96G74)
T5 sequence (whole entry): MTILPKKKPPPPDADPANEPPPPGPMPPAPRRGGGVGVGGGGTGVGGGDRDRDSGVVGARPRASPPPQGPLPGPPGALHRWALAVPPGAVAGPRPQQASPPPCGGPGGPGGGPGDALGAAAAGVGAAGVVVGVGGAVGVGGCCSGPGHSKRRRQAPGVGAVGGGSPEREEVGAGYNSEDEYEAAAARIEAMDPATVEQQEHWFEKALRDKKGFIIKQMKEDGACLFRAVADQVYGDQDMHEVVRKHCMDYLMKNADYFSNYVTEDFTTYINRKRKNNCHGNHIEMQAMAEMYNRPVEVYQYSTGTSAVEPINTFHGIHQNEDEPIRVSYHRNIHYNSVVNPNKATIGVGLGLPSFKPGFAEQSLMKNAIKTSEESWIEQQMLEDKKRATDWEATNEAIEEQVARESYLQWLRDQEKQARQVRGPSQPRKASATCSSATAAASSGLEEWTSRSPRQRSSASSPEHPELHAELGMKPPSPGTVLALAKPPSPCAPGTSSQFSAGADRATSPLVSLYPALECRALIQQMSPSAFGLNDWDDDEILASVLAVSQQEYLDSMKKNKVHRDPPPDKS
Outline: as §1

Measured: log2 ratio of Biotin-Ahx-Ub-VS probe labelling

CCN(Cc1ccc(C#N)cc1F)C(=O)CCl
active: [2] -1.1
inactive: [1] 0.0792 | [3] -0.691 | [4] -0.201 | [5] 0.0146 | [6] 0.124 | [7] -0.377 | [8] -0.686 | [9] -0.653
